Here are results for seven compounds from PubChem BioAssay (EPA / NIEHS).

Results filed as inconclusive are left out. The source made the active and inactive calls. How the source made its calls, unless noted: active means hit-call score of the fitted dose curve at least 0.9, where 1 is the maximum; inactive means score below 0.9.

Test [1] can be described thus: ATG_NFI_CIS: Attagene CIS-FACTORIAL HepG2 Assay for human Nuclear Factor I (NFI) (AID 2282989). Conditions: HepG2 cis-regulatory reporter, NFI response element transcription; actives raise or lower the signal. The method in brief:
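Read-out: reporter mRNA via RT-PCR plus capillary electrophoresis with fluorescence detection. Transiently transfected HepG2 (endogenous TF activity on cis promoters), 24 h compound exposure; gain or loss of signal fitted against DMSO.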

Test [2] addresses Myc proto-oncogene protein (Homo sapiens) (UniProt P01106). Kind of test: ATG_Myc_CIS: Attagene CIS-FACTORIAL HepG2 Assay for human Myelocytomatosis (Myc) Proto-Oncogene Transcription Factor (AID 2282990). Conditions: HepG2, Attagene cis-reporter transcription factor activity; actives raise or lower the signal. In short, it runs like this: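 Cells of the HepG2 human liver line bear multiple cis-driven reporter transcription units. Reporter mRNA after 24 h exposure is reverse-transcribed, amplified, labelled and resolved by capillary electrophoresis, with gain- or loss-of-signal fitting relative to DMSO.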

Test [3] can be described thus: ATG_NF_kB_CIS: Attagene CIS-FACTORIAL HepG2 Assay for human Nuclear Factor Kappa B (NF-kB) (AID 2282991). To be noted: HepG2 Attagene cis-factorial NF-kB reporter mRNA; actives raise or lower the signal. The method in brief: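 Multiplexed cis-reporter assay in transiently transfected HepG2. 24 h treatment; RNA isolated, RT-PCR, labelled fragments resolved by CE. DMSO baseline.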

A short description of test [4]: ATG_NRF2_ARE_CIS: Attagene CIS-FACTORIAL HepG2 Assay for human Nuclear Factor Erythroid 2 Related Factor 2 (NFR2) response to Antioxidant Response Elements (ARE) (AID 2282992).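 On AC50: reporter mRNA level measured by RT-PCR and capillary electrophoresis fluorescence.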 Conditions: HepG2 Attagene ARE/NRF2 reporter, transcription factor activity; actives raise or lower the signal. In short, it runs like this: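 Multiplexed reporter mRNA profiling in HepG2 after a 24 h chemical exposure. Curves fitted in both directions relative to DMSO negative control.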

For test [5], the target named is Cellular tumor antigen p53 (Homo sapiens) (UniProt P04637). Put plainly: ATG_p53_CIS: Attagene CIS-FACTORIAL HepG2 Assay for human p53 Transcription Factor (AID 2282994). To be noted: HepG2 p53 cis-element reporter, Attagene mRNA; actives raise or lower the signal. In short, it runs like this:
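Multiplexed reporter mRNA assay in human HepG2 liver cells; cis-regulated units report endogenous factor activity. Values come from bidirectional curve fitting against DMSO negative control after 24 h treatment.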

For test [6], the target named is human Peroxisome Proliferator-activated Receptor alpha (PPARa), PPARA (gene 5465) (UniProt Q07869). Kind of test: ATG_PPARa_TRANS: Attagene TRANS-FACTORIAL HepG2 Assay for human Peroxisome Proliferator-activated Receptor alpha (PPARa) (AID 2283001; active means hit-call score of the fitted dose curve at least 0.9, where 1 is the maximum;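 on AC50: potency for gain of reporter signal over DMSO so agonist or activator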). In short, it runs like this:
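Read-out is fluorescence of reporter cDNA fragments resolved by capillary electrophoresis after RT-PCR. Human HepG2 liver cells carried transfected PPARa-Gal4 chimera and GAL4-UAS reporter units, treated 24 h; activity scored as increase over DMSO.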

The target in test [7] is human Peroxisome Proliferator-activated Receptor delta (PPARd), PPARD (gene 5467) (UniProt Q03181). Put plainly: ATG_PPARd_TRANS: Attagene TRANS-FACTORIAL HepG2 Assay for human Peroxisome Proliferator-activated Receptor delta (PPARd) (AID 2283002; active means hit-call score of the fitted dose curve at least 0.9, where 1 is the maximum). The method in brief: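 Cell-based TRANS reporter: HepG2, transient MRTU transfection, 24 h exposure. Readout = reporter mRNA (RT-PCR/CE, 6-FAM). Gain-of-signal fit vs DMSO control.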
human Peroxisome Proliferator-activated Receptor delta (PPARd), PPARD (gene 5467), sequence (Q03181 whole entry, looked up): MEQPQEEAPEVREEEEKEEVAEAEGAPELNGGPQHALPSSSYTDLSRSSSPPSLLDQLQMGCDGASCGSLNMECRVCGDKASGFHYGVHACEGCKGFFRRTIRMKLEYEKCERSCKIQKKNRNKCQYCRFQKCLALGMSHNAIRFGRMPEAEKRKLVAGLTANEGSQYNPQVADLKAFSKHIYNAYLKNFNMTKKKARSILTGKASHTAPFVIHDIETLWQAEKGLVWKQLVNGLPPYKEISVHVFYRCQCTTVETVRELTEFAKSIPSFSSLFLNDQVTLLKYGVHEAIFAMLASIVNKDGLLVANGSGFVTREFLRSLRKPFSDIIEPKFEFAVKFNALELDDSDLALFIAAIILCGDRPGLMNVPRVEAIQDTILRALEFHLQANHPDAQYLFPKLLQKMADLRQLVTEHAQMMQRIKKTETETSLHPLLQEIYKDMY

Test [8] has as its target human Retinoic Acid Receptor beta (RARb), RARB (gene 5915) (UniProt P10826). Put plainly: ATG_RARb_TRANS: Attagene TRANS-FACTORIAL HepG2 Assay for human Retinoic Acid Receptor beta (AID 2283004; active means hit-call score of the fitted dose curve at least 0.9, where 1 is the maximum). In short, it runs like this:
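HepG2, transient MRTU transfection, NR–Gal4 chimera, 24 h treatment; RT-PCR plus CE fluorescence detection of reporter mRNA; gain of signal vs DMSO.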

The target of test [9] is Peroxisome proliferator-activated receptor gamma (Homo sapiens) (UniProt P37231). Kind of test: ATG_PPARg_TRANS: Attagene TRANS-FACTORIAL HepG2 Assay for human Peroxisome Proliferator-activated Receptor-gamma (PPARg) (AID 2283007; active means hit-call score of the fitted dose curve at least 0.9, where 1 is the maximum). The method in brief:
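Human hepatoma HepG2, transient MRTU transfection, 24 h treatment. mRNA reporter signal by RT-PCR plus capillary electrophoresis, fluorescence detection; fitted for increase over DMSO negative control.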

The target of test [10] is Nuclear receptor subfamily 1 group I member 2 (Homo sapiens) (UniProt O75469). Kind of test: ATG_PXR_TRANS: Attagene TRANS-FACTORIAL HepG2 Assay for human Pregnane X Receptor (PXR) (AID 2283008; active means hit-call score of the fitted dose curve at least 0.9, where 1 is the maximum). In short, it runs like this: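 Measures mRNA induction of a GAL4-UAS-driven reporter in human HepG2 cells transiently expressing PXR fused to Gal4, following 24 h treatment. DMSO served as negative control and baseline.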
Nuclear receptor subfamily 1 group I member 2 (Homo sapiens), sequence (O75469 whole entry, looked up, the tested form may be a part): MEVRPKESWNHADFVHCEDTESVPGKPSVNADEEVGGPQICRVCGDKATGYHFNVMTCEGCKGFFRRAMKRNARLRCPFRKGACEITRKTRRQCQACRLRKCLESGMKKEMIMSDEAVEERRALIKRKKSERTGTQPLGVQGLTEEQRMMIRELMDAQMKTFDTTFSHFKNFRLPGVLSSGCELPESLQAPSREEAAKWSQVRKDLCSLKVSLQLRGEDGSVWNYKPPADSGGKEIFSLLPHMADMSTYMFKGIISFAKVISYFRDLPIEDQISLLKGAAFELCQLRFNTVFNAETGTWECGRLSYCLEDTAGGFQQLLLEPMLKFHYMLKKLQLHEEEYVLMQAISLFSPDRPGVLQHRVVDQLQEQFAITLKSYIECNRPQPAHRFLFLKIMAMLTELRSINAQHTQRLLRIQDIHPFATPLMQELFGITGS

Test [11] deals with human Retinoic Acid Receptor gamma (RARg), RARG (gene 5916) (UniProt P13631). Kind of test: ATG_RARg_TRANS: Attagene TRANS-FACTORIAL HepG2 Assay for human Retinoic Acid Receptor gamma (RARg) (AID 2283009; active means hit-call score of the fitted dose curve at least 0.9, where 1 is the maximum;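 on AC50: AC50 is for reporter induction above DMSO meaning RARg activation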). The method in brief:
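Transient transfection of HepG2 with multi-reporter constructs, then 24 h chemical treatment. Total RNA isolated, reverse-transcribed, PCR-amplified, fluorescently labelled and resolved by capillary electrophoresis; activity scored as mRNA induction versus DMSO.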

In test [12] the target is Retinoic acid receptor alpha (Homo sapiens) (UniProt P10276). Put plainly: ATG_RARa_TRANS: Attagene TRANS-FACTORIAL HepG2 Assay for human Retinoic Acid Receptor alpha (RARa) (AID 2283005; active means hit-call score of the fitted dose curve at least 0.9, where 1 is the maximum). The method in brief:
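Reporter transcripts, measured by RT-PCR with fluorescent labeling and capillary electrophoresis after 24 h dosing, reflect activity of an exogenous human RARa–GAL4 fusion in transiently transfected HepG2. Fitted for increase relative to DMSO.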

Test [13] concerns the target human RAR-related Orphan Receptor beta (RORb), RORB (gene 6096) (UniProt Q92753). Kind of test: ATG_RORb_TRANS: Attagene TRANS-FACTORIAL HepG2 Assay for human RAR-related Orphan Receptor beta (RORb) (AID 2283010; active means hit-call score of the fitted dose curve at least 0.9, where 1 is the maximum). In short, it runs like this: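 Readout is reporter-gene mRNA induction, detected as fluorescence after RT-PCR and capillary electrophoresis, fitted for gain of signal against DMSO controls. Transiently transfected HepG2 liver cells carrying GAL4-UAS reporter constructs were treated for 24 hours.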

The nature of test [14]: ATG_Oct_MLP_CIS: Attagene CIS-FACTORIAL HepG2 Assay for human Octamer-Binding Transcription Factor (Oct) (AID 2282993). To be noted: HepG2 Attagene cis-factorial Oct reporter, mRNA; actives raise or lower the signal. The method in brief: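 Read-out: reporter mRNA via RT-PCR plus capillary electrophoresis of 6-FAM-labelled fragments. Transiently transfected HepG2, 24 h exposure, endogenous TF activity on cis elements. Gain or loss of signal fitted relative to DMSO.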

Broadly, the AC50 is the concentration at which the activity in the assay is half-maximal.

human Peroxisome Proliferator-activated Receptor alpha (PPARa), PPARA (gene 5465), sequence (Q07869 whole entry, looked up, the tested form may be a part): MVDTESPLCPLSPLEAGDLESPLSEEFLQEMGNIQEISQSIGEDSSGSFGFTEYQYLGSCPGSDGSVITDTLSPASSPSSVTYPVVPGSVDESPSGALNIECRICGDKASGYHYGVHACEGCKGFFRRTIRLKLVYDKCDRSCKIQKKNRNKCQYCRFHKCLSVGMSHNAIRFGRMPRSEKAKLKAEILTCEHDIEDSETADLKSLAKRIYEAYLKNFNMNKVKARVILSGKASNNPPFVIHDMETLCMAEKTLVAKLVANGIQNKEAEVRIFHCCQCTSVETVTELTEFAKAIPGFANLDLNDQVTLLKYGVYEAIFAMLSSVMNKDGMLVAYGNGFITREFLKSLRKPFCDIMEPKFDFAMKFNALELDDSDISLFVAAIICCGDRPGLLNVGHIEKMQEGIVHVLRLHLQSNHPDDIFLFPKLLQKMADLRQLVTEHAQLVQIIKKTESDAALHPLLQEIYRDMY
Cellular tumor antigen p53 (Homo sapiens), sequence (P04637 whole entry, looked up): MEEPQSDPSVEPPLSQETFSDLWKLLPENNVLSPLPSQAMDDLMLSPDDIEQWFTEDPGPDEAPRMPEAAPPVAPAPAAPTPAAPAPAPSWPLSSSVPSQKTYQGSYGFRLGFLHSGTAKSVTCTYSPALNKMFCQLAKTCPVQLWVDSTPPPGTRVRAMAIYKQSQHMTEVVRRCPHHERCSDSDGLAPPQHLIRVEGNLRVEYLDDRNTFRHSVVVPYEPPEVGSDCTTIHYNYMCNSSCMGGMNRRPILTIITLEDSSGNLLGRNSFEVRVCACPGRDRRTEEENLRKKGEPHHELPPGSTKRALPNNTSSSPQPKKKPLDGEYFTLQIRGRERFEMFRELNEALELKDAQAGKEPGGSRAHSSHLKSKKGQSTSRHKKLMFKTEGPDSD
human RAR-related Orphan Receptor beta (RORb), RORB (gene 6096), sequence (Q92753 whole entry, looked up, the tested form may be a part): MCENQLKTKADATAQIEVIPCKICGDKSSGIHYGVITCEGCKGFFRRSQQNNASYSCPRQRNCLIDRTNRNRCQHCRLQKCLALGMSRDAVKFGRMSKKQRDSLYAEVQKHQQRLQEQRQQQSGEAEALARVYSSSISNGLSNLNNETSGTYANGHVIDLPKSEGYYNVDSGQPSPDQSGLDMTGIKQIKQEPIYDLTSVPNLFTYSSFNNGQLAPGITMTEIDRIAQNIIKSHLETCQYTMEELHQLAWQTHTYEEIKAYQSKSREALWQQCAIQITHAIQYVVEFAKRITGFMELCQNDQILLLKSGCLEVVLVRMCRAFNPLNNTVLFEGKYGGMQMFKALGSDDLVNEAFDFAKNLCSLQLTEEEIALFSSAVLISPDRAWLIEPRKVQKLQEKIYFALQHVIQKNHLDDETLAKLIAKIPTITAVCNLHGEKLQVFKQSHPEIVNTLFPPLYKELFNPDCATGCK
Peroxisome proliferator-activated receptor gamma (Homo sapiens), sequence (P37231 whole entry, looked up): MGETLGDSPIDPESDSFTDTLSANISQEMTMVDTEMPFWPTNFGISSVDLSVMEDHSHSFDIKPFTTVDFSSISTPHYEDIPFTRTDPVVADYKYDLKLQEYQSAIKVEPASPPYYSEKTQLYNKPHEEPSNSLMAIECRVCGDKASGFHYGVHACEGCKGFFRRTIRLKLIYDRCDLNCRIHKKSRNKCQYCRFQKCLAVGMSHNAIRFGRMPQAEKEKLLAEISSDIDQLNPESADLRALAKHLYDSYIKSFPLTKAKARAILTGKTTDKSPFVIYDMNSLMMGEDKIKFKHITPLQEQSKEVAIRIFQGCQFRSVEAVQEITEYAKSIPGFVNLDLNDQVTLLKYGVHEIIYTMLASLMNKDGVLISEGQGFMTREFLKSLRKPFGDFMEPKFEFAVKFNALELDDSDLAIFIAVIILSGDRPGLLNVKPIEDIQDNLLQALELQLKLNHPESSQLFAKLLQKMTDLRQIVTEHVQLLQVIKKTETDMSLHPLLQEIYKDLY
Myc proto-oncogene protein (Homo sapiens), sequence (P01106 whole entry, looked up): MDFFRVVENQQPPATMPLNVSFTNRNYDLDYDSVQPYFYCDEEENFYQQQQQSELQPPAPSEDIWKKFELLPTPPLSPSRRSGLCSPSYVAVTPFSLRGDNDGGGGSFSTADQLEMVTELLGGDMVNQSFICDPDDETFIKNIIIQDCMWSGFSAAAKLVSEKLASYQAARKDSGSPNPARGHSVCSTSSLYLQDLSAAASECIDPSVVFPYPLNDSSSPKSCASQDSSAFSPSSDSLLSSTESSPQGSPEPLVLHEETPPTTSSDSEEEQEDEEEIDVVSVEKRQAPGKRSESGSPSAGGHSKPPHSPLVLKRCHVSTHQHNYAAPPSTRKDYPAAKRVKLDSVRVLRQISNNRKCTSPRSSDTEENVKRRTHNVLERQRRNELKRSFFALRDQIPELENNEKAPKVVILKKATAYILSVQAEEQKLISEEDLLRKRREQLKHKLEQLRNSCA
human Retinoic Acid Receptor gamma (RARg), RARG (gene 5916), sequence (P13631 whole entry, looked up): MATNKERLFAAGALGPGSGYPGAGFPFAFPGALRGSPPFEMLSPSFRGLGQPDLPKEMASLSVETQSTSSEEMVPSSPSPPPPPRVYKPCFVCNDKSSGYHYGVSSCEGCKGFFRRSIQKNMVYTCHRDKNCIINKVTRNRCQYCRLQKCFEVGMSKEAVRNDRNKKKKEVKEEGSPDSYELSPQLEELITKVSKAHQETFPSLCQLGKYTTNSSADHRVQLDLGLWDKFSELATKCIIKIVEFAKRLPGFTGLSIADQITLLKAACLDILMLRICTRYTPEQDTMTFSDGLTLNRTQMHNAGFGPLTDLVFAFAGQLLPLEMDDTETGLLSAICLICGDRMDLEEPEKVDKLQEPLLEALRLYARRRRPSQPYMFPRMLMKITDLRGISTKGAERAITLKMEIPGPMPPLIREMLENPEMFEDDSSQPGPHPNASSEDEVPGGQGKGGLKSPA
human Retinoic Acid Receptor beta (RARb), RARB (gene 5915), sequence (P10826 whole entry, looked up, the tested form may be a part): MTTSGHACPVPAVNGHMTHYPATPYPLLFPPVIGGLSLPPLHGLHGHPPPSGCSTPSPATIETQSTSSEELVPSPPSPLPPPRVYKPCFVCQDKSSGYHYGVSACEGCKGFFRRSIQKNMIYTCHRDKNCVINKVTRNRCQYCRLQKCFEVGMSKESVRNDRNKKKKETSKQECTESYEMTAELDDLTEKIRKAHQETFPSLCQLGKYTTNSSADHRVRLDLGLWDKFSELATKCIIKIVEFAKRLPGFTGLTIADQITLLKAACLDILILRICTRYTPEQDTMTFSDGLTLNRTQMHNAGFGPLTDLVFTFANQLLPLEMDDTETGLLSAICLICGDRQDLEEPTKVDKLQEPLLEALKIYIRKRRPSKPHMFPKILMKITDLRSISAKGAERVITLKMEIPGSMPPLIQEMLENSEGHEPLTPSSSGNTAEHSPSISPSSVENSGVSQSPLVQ
Retinoic acid receptor alpha (Homo sapiens), sequence (P10276 whole entry, looked up, the tested form may be a part): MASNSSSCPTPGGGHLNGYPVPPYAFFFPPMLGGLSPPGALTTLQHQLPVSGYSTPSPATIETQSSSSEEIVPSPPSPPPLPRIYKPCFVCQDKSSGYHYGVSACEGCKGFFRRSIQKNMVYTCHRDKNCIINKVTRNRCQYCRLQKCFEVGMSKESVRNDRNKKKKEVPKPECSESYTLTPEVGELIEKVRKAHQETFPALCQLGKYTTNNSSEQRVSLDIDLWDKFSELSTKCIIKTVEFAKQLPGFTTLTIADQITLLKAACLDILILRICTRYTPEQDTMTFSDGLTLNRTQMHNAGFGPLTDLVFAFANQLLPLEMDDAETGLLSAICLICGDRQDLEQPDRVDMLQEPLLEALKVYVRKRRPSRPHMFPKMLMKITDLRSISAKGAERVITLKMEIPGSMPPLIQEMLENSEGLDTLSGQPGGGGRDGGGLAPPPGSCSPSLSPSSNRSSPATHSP

Take `CCc1cc(Cc2cc(CC)cc(C(C)(C)C)c2O)c(O)c(C(C)(C)C)c1`: the half-maximal activity concentration (AC50) in test [1] was 13.5 µM (active); in test [3], 17.4 µM (active); in test [4], 7.08 µM (active); in test [6], 51.9 µM (active); in test [9], 7.31 µM (active); in test [10] it was 0.028 µM (active). The AC50 in test [11] was 9.1 µM (active). The result in [2], in test [5], in test [7] and in test [8] was inactive.

On to `CCOc1ccccc1O`, for which the compound was classed as inactive in test [1], in test [2], in test [3], in [4], in [5] and in test [12]. The outcome in test [9], in [10] and in [13] was inactive.

For `CC(C)(C)OC(=O)c1ccc(O)cc1`, the compound was called inactive in test [1], in test [2], in [3], in [7] and in test [10]. For the same compound, the AC50 in test [4] is 35 µM (active); in test [14], 100 µM (active); in [9], 39.4 µM (active).

As to `CC(C)=CCCC(C)CCOC=O` (centres undefined), the compound was called inactive in test [1], in test [2], in test [3], in test [4], in test [5] and in test [9]. Further, the outcome in [10] was inactive.

In the case of `CC(Oc1cc(Cl)ccc1Cl)C(=O)O` (centres undefined), the compound was called inactive in [1], in [2], in test [3], in test [4], in test [5] and in test [6]. In addition, the compound was classed as inactive in [7], in [9] and in test [10].

`CC1=C(Br)C(=O)C(Br)=C/C1=C(/c1ccccc1S(=O)(=O)O)c1cc(Br)c(O)c(Br)c1C`: the outcome in test [1], in test [2], in [3], in test [4], in [14] and in test [7] was inactive. Moreover, the compound was called inactive in test [8], in test [9], in [11] and in test [13]. Moreover, in test [10], the AC50 is 29.6 µM (active).

Regarding `COC(=O)c1ccc([N+](=O)[O-])cc1`, the compound was classed as inactive in [1], in [2], in test [3], in [4], in test [5] and in test [6]. For the same compound, the outcome in [7], in test [9] and in test [13] was inactive.
